Data published in PubChem BioAssay.
Calls of active or inactive are those of the source.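 Rule for the calls: active = normalized viability below 100% at a tested concentration; inactive = the rest.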

assay: drug combination growth inhibition, ovarian cancer – cell-based, oncology-focused library, rucaparib conditional, profiling panel (AID 1508598); settings: patient-derived ovarian cancer cells, CellTiter-Glo viability, 144 h; at 5 µM; OCI-P5x cells; with rucaparib 20 µM; stronger effect = lower value; 100% = cells with rucaparib alone

SMILES	viability
CNC(=O)c1ccc(N2C(=S)N(c3ccc(C#N)c(C(F)(F)F)c3)C(=O)C2(C)C)cc1F	97.6% (active)
Cn1cncc1[C@@](N)(c1ccc(Cl)cc1)c1ccc2c(c1)c(-c1cccc(Cl)c1)cc(=O)n2C	0.988% (active)
O=C(O)c1ccc2c(c1)nc(Nc1cccc(Cl)c1)c1ccncc12	33.3% (active)
CC(C)C[C@H](NC(=O)CNC(=O)c1cc(Cl)ccc1Cl)B(O)O	1.18% (active)
CC1(C)CCC(c2ccc(Cl)cc2)=C(CN2CCN(c3ccc(C(=O)NS(=O)(=O)c4ccc(N[C@H](CCN5CCOCC5)CSc5ccccc5)c(S(=O)(=O)C(F)(F)F)c4)cc3)CC2)C1	0.895% (active)
C#Cc1cccc(Nc2ncnc3cc(OCCOC)c(OCCO)cc23)c1	68.7% (active)
CC(C)CC(=O)Nc1n[nH]c2c1CN(C(=O)C1CCN(C)CC1)C2(C)C	25.6% (active)
C=CCn1c(=O)c2cnc(Nc3ccc(N4CCN(C)CC4)cc3)nc2n1-c1cccc(C(C)(C)O)n1	14.5% (active)
O=C(O)[C@H](Cc1c[nH]c2ccccc12)N1C(=O)c2ccccc2C1=O	87.9% (active)
O=C(NC1CCNCC1)c1[nH]ncc1NC(=O)c1c(Cl)cccc1Cl	17.1% (active)
CC(C)C[C@H](NC(=O)CNC(=O)c1cc(Cl)ccc1Cl)B1OC(=O)CC(CC(=O)O)(C(=O)O)O1 (some centres not stated)	1.46% (active)

same assay, conditions: patient-derived ovarian cancer cells, CellTiter-Glo viability, 144 h; at 5 µM; OCI-P5x cells; without rucaparib; stronger effect = lower value

SMILES	viability
CNC(=O)c1ccc(N2C(=S)N(c3ccc(C#N)c(C(F)(F)F)c3)C(=O)C2(C)C)cc1F	93.9% (active)
Cn1cncc1[C@@](N)(c1ccc(Cl)cc1)c1ccc2c(c1)c(-c1cccc(Cl)c1)cc(=O)n2C	1.42% (active)
O=C(O)c1ccc2c(c1)nc(Nc1cccc(Cl)c1)c1ccncc12	35.6% (active)
CC(C)C[C@H](NC(=O)CNC(=O)c1cc(Cl)ccc1Cl)B(O)O	0.837% (active)
CC1(C)CCC(c2ccc(Cl)cc2)=C(CN2CCN(c3ccc(C(=O)NS(=O)(=O)c4ccc(N[C@H](CCN5CCOCC5)CSc5ccccc5)c(S(=O)(=O)C(F)(F)F)c4)cc3)CC2)C1	10.5% (active)
C#Cc1cccc(Nc2ncnc3cc(OCCOC)c(OCCO)cc23)c1	64.5% (active)
CC(C)CC(=O)Nc1n[nH]c2c1CN(C(=O)C1CCN(C)CC1)C2(C)C	6.68% (active)
C=CCn1c(=O)c2cnc(Nc3ccc(N4CCN(C)CC4)cc3)nc2n1-c1cccc(C(C)(C)O)n1	7.98% (active)
O=C(O)[C@H](Cc1c[nH]c2ccccc12)N1C(=O)c2ccccc2C1=O	107% (inactive)
O=C(NC1CCNCC1)c1[nH]ncc1NC(=O)c1c(Cl)cccc1Cl	14% (active)
CC(C)C[C@H](NC(=O)CNC(=O)c1cc(Cl)ccc1Cl)B1OC(=O)CC(CC(=O)O)(C(=O)O)O1 (some centres not stated)	0.836% (active)
